For 113 compounds, inhibition results are on record in PubChem BioAssay AID488890 (Southern Research Specialized Biocontainment Screening …, 2010).

A word on the inhibition: it is the change of the read-out against control, counted positive when it falls.

Hit rate of the full screen: of about 320,000 compounds, about 1,300 (0.41%) were called active. Not shown: some 3% with an inconclusive outcome. How the calls were made is not given here. Not all results are given here. Potency and affinity values are given separately.

This experiment can be described thus: growth inhibition of non-replicating M. tuberculosis (AID 488890).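 Further: plate controls were DMSO cells for no effect and high antibiotic wells for full effect.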 Particulars: Mycobacterium tuberculosis non-replicating, at 25 µM, stronger effect = higher value.
For the compound `N=c1c(S(=O)(=O)c2ccc(Cl)cc2)cc2c(=O)n3ccccc3nc2n1CCc1ccccc1`, the inhibition was 16.6%. Regarding `Cc1ccc(C)c(OCCCN2CCCC2)c1`, the inhibition was -3.13%.

`Brc1ccc(/C=N/Nc2nc3ccccc3o2)cc1`: the inhibition is 0.82%. For `Oc1ccc(Br)cc1/C=N/Nc1ncc(-c2ccccc2)cn1`, the inhibition was found to be 1.56%.

As to `Fc1ccccc1/C=N/Nc1nc2ccccc2o1`, the inhibition was determined as 14.1%. Regarding `Oc1ccc(/C=N/Nc2ncc(Br)cn2)c(O)c1`, the inhibition was 57.8%.

In the case of `Clc1cc(Cl)cc(NC2=NCCS2)c1`, the inhibition amounted to 5.95%. In the case of `COc1ccc(S(=O)(=O)n2oc(=O)cc2-c2ccccc2)cc1OC`, the inhibition is -6.84%.

As for `Cc1occc1C(=O)NC1CCCc2ccccc21` (stereo not drawn), the inhibition stood at 3.75%.

For the compound `Cc1ccc(NC(=O)COc2ncnc3sccc23)cc1S(=O)(=O)N(C)C`, the inhibition was found to be 7.74%.

For the compound `Cc1c(C#N)c2ccccc2n1C`, the inhibition is -15.1%. For the compound `COc1ccc(N2CC(C(=O)OCC(=O)c3ccc(C)cc3)CC2=O)cc1` (stereo not drawn), the inhibition turned out to be 23.6%. As to `COc1cccc(COC(=O)C2CC(=O)N(Cc3ccc(C)cc3)C2)c1OC` (stereo not drawn), the inhibition is 76.5%.

Turning to `O=C(O)C1CC(=O)N(c2ccc(OCc3ccccc3Cl)cc2)C1` (stereo not drawn), the inhibition stood at 31.4%. For the compound `COC(=O)C1CC(=O)N(c2ccc(C)cc2)C1` (stereo not drawn), the inhibition was determined as 24.5%. As to `NC(=O)C1CC(=O)N(c2ccc(OCc3ccccc3Cl)cc2)C1` (stereo not drawn), the inhibition is 58.3%.

Consider `O=C(OCc1ccccc1Cl)C1CC(=O)N(Cc2ccco2)C1` (stereo not drawn), for which the inhibition was 12.3%. `O=C1N(Cc2cccnc2)C[C@@H]2C[C@@H](c3cccc(OCc4ccccc4)c3)N3CCC[C@@]123`: the inhibition is 13.3%.

Take `O=C(C1CCCN(C2CC(=O)N(c3ccc(Cl)cc3)C2=O)C1)N1CCCC1` (stereo not drawn): the inhibition was determined as 62.9%. Under `COc1cc(/C=N/NC(=O)c2cc(C)oc2C)cc(OC)c1OC` stands 5.12%. The same measure for `Cc1cc(C(=O)OC(C)C(=O)N2CCc3ccccc32)ccc1[N+](=O)[O-]` (stereo not drawn): -2.01%.

Regarding `C=CCc1ccc(OCCCCOc2ccc(C(=O)O)cc2)c(OC)c1`, the inhibition came out at 65.2%. With `CCOc1ccc(C(=O)OCC(=O)N(Cc2ccccc2)Cc2ccccc2)cc1OC`, the inhibition came out at 6.46%. As to `CCN(C(=O)COn1nnc2ccc(S(=O)(=O)N(C)C)cc21)C1CCS(=O)(=O)C1` (stereo not drawn), the inhibition was -12%.

As for `Cc1ccccc1OC1CCN(C(=O)C2CCC(=O)N(C3CCCC3)C2)CC1` (stereo not drawn), the inhibition is -4.05%. `COc1ccnc2c1c(=O)n(Cc1ccc(Cl)cc1Cl)c(=O)n2C`: the inhibition worked out at 7.37%.

As to `COc1ccc(OC)c(S(=O)(=O)NCC(=O)O)c1`, the inhibition is -1.93%.

Consider `C[C@H](CO)N1C[C@H](C)[C@@H](CN(C)S(C)(=O)=O)Oc2ccc(NC(=O)C3CCCCC3)cc2C1=O`, for which the inhibition is -13.1%. With `O=c1cc(-c2ccccc2)oc2cc(O)cc(O)c12`, the inhibition turned out to be 9.39%. The same measure for `O=c1cc(-c2ccc(O)cc2)oc2cc(O)cc(O)c12`: 20.1%. Consider `CCOC(=O)c1ccc([N+](=O)[O-])cc1NC(C)=O`, for which the inhibition was -5.06%. Regarding `CCOC(=O)c1ccc(NC(C)=O)c([N+](=O)[O-])c1`, the inhibition is -2.26%.

For the compound `Cc1cc(S(=O)(=O)NCCCn2ccnc2)c(C)cc1Cl`, the inhibition was found to be 21.8%. For the compound `Cc1ccc(NC(=O)C2C3C=CC4(O3)C2C(=O)N(CCN2CCOCC2)C4C(=O)NC2CCCCC2)cc1C` (stereo not drawn), the inhibition stood at 4.86%. As for `COc1ccc(Cl)cc1S(=O)(=O)NC(C)C(=O)NCc1cccnc1` (stereo not drawn), the inhibition amounted to 0.53%.

As for `CNc1c(C(=O)O)ccc2c1C(=O)c1ccccc1C2=O`, the inhibition is -14.2%. With `COc1ccc2c(c1O)C(=O)c1ccccc1C2=O`, the inhibition was -8.36%. `CCc1ccccc1NS(=O)(=O)c1cc(C)ccc1OC`: the inhibition worked out at 16.3%. Turning to `CCOc1ccc2nc(NCCCO)[nH]c2c1`, the inhibition was 2.84%. Regarding `O=C(O)c1cccc(S(=O)(=O)Nc2cc(Cl)ccc2Cl)c1`, the inhibition was found to be 13.1%. Consider `COc1ccc(NC(=O)C2CCN(S(=O)(=O)c3ccc(Br)s3)CC2)cc1OC`, for which the inhibition is -2.33%. The same measure for `Cc1ccc(C2C(C#N)=C(N)Oc3n[nH]c(C)c32)cc1` (stereo not drawn): -4.34%; for `Cc1[nH]nc2c1C(c1ccc(Cl)cc1)C(C#N)=C(N)O2` (stereo not drawn): -2.67%; for `Cc1[nH]nc2c1C(c1ccc(-c3ccccc3C#N)o1)C(C#N)=C(N)O2` (stereo not drawn): 49.7%. The same measure for `CCCc1[nH]nc2c1C(c1cccc(OC(=O)c3ccco3)c1)C(C#N)=C(N)O2` (stereo not drawn): 17.8%; for `COc1ccc(Br)cc1CNc1ccc(N2CCOCC2)cc1`: 24%. On to `CCCCN(C(=O)C1CC(=O)N(c2ccc3c(c2)OCCO3)C1)c1c(N)n(CCCC)c(=O)[nH]c1=O` (stereo not drawn), for which the inhibition was 0.16%.

With `Cc1ccccc1NC(=O)c1nn(C)c2c1CS(=O)(=O)c1ccccc1-2`, the inhibition was -16.9%. As to `O=C(O)C1CC(O)CN1S(=O)(=O)c1ccc2ccccc2c1` (stereo not drawn), the inhibition turned out to be 8.45%.

With `O=C(Oc1cccnc1)c1cccc(Cl)c1`, the inhibition came out at 51.8%. Regarding `O=C(Oc1cccnc1)c1ccc(Cl)cc1`, the inhibition is 8.07%. `CCOC(=O)c1ccc2[nH]c3c(c2c1)CCCC3C(=O)OCC` (stereo not drawn): the inhibition was determined as 64.3%. In the case of `CCOC(=O)C1CCCc2c1[nH]c1c(C(=O)O)cccc21` (stereo not drawn), the inhibition worked out at 67.3%. On to `CCOC(=O)c1c(C)nc2ccccn12`, for which the inhibition came to 6.28%. For the compound `CCOC(=O)c1c(C)nc2ccc(C)cn12`, the inhibition was 37%. The same measure for `CC1Cc2cc(/C=C3/SC(N4CCC(C(N)=O)CC4)=NC3=O)ccc2O1` (stereo not drawn): 21.7%; for `CC1Cc2cc(/C=C3/SC(=S)N(C)C3=O)ccc2O1` (stereo not drawn): 5.53%; for `COC(=O)c1ccc(C23CC4(C2)[C@H](CN(C)[C@@H]4c2ccccc2)C3c2ccccc2)cc1` (stereo partly drawn): -17.5%. The same measure for `Cc1ccc(N2CC(=O)Nc3c(sc4nc(C)cc(C)c34)C2=O)cc1`: 7.84%. On to `O=C(CNC(=O)c1ccc(Cl)cc1)Nc1ccc(S(=O)(=O)Nc2ncccn2)cc1`, for which the inhibition worked out at 19.6%. Turning to `Cc1ccnc(NC(=O)CN(C)S(=O)(=O)c2cccc3nsnc23)c1`, the inhibition is 4.38%. `Cc1nc2ccccc2c(=O)n1N(c1ccccc1)c1ccccc1`: the inhibition came out at 40%. The same measure for `O=C1C=CC(=O)N1Cc1ccccc1`: 33.7%; for `O=C(Nc1cccc(F)c1)C1CCCN1C(=O)OCc1ccccc1` (stereo not drawn): -8.2%. Take `COc1ccc(-c2cc(C(=O)NC(C)C)no2)cc1`: the inhibition was determined as 2.59%. As for `COc1ccc(-c2cc(C(=O)O)no2)cc1`, the inhibition is 9.82%.

Take `Brc1ccc2nc3c(n2c1)CCCC3`: the inhibition was 40.8%. Under `CC(C)(C)S(=O)(=O)c1ccc2nc3c(n2c1)CCCC3` stands 12.6%; under `CN(c1ccccc1C(=O)O)S(C)(=O)=O`, -5.19%; under `CC1(c2ccccc2Cl)NC(=O)N(CC(=O)N2CCN(S(=O)(=O)c3ccccc3)CC2)C1=O` (stereo not drawn), -5.46%. On to `O=C(CNC(=O)c1ccco1)N/N=C/c1ccccc1[N+](=O)[O-]`, for which the inhibition was -2.46%. Consider `CC(=O)Nc1nc(-c2cccs2)cs1`, for which the inhibition amounted to 18.4%. On to `O=C(Nc1nc2c(F)cccc2s1)c1ccc([N+](=O)[O-])o1`, for which the inhibition was found to be 65.5%. Regarding `O=C(Nc1ccc(N2CCN(C(=O)c3cccs3)CC2)cc1)c1ccc(Br)o1`, the inhibition amounted to 67.5%.

Regarding `CC(C)C(=O)N1CCN(c2ccc(NC(=O)c3ccc(Br)o3)cc2)CC1`, the inhibition was 8.34%. The same measure for `Cc1ccccc1C(=O)N1CCN(c2ccc(NC(=O)c3ccc([N+](=O)[O-])o3)cc2)CC1`: 78.2%; for `O=C(Nc1nc(-c2cccs2)cs1)c1ccco1`: 25.2%; for `O=C(Nc1ccc(N2CCN(C(=O)c3cccs3)CC2)cc1)c1ccco1`: -3.51%. With `O=C(Nc1nc2ccccc2s1)c1ccc([N+](=O)[O-])o1`, the inhibition turned out to be 64.8%. The same measure for `COc1ccccc1CN(C)C(=O)COC(=O)c1ccc(Cl)nc1`: 73.1%; for `COCCn1nnnc1CN1CCN(C(=O)c2ccco2)CC1`: -9.84%. Turning to `CC(NC(=O)c1cccs1)C(S)c1ccccc1` (stereo not drawn), the inhibition is 13.2%. On to `CN(CC(=O)Nc1ccccc1Br)C(=O)CCc1ccccc1`, for which the inhibition turned out to be 6.37%.

Consider `COC(=O)c1ccc(N2C(=O)CC(N(C)CCc3ccc(OC)c(OC)c3)C2=O)cc1` (stereo not drawn), for which the inhibition is -11.7%.

For `O=C(Nc1ncnc2c1CCC2)C12CC3CC(CC(C3)C1)C2`, the inhibition is -0.8%.

For `CC(C)(C)c1ccc(NNC(=O)C2CCC2)cc1`, the inhibition was 23.3%. Turning to `COc1cc(NC(=O)c2ccc([N+](=O)[O-])o2)ccc1NC(=O)c1cccs1`, the inhibition was determined as 44%. As for `O=C(Nc1cccc(NC(=O)c2cccs2)c1)c1ccc(Br)o1`, the inhibition was 40.6%. Under `COc1ccc(C(=O)C2CCCN(C(=O)c3cccc(Cl)c3F)C2)cc1OC` (stereo not drawn) stands 8.33%; under `Cc1cccnc1NC(=O)c1ccc2c(c1)NC(=O)C(C)S2` (stereo not drawn), -14.1%; under `Cc1ccc(SCC(=O)Nc2cc(S(=O)(=O)N3CCCCC3)ccc2C)cc1`, 29.3%. Take `O=C(Cn1nc(-c2ccccc2F)ccc1=O)Nc1ccc(S(=O)(=O)N2CCCCCC2)cc1`: the inhibition came to 30.3%. `O=C(NN=C1CCCC1)c1ccc(Cl)cc1`: the inhibition is -5.56%. For `O=C1CCC/C(=N\NC(=O)COc2ccc(Cl)cc2)C1`, the inhibition came to 2.35%. For `O=C1OC(/C(=C\Nc2ccc(F)cc2F)[N+](=O)[O-])c2ccccc21` (stereo not drawn), the inhibition is -5.17%. Under `O=C1OC(/C(=C\Nc2ccccc2)[N+](=O)[O-])c2ccccc21` (stereo not drawn) stands -1.48%; under `CC(C)(C)c1cc(NCCCn2ccnc2)n2ncc(-c3ccc(Cl)cc3)c2n1`, 67.9%. Regarding `CC(C)(C)c1cc(NCCCn2ccnc2)n2ncc(-c3ccccc3)c2n1`, the inhibition was 73.1%. Regarding `CCOC(=O)c1ccc(N2CN(CC)CNC2=S)cc1`, the inhibition is 51.5%.

For `OC(CCc1cccc(Cl)c1)c1cccs1` (stereo not drawn), the inhibition was found to be 75.1%.

As to `CCO[C@H]1OC(C(=O)N2CCN(Cc3ccc4c(c3)OCO4)CC2)=C[C@@H](C)[C@@H]1CCCO`, the inhibition is -18%. Under `COc1ccccc1CCNC(=O)c1ccoc1C` stands 3.23%. On to `COc1ccccc1OCCNC(=O)c1ccc(C)o1`, for which the inhibition was -13.1%. The same measure for `CCOC(=O)c1cc(C(=O)NC(C)c2ccccc2)c(=O)[nH]c1C` (stereo not drawn): -20.4%; for `CNC(=O)COC(=O)c1cc(F)c(F)cc1Cl`: 19.5%; for `COC(=O)CNC(=O)COC(=O)c1cc(F)c(F)cc1Cl`: 42.5%.

For the compound `CC(C)NC(=O)COC(=O)c1cc(Br)ccc1Cl`, the inhibition is 75.9%.

Take `CC(C)(C)NC(=O)COC(=O)c1cc(Br)ccc1Cl`: the inhibition came to 63.1%. For `Cc1ccc(C)c(NC(=O)C2CC3CCC2C3)c1` (stereo not drawn), the inhibition came to 15.3%. As for `CC(C)(C)OC(=O)C[C@@H]1C/C=C\C[C@@H](CC(=O)N(CCO)Cc2ccccc2)C(=O)N[C@H](Cc2c[nH]c3ccccc23)COC1=O`, the inhibition is 67%. With `Cc1ccc(SCC(=O)OCC(=O)N2CCN(C(=O)c3ccco3)CC2)c(C)c1`, the inhibition was found to be 15.3%. With `Cc1ccc(/C=C/C(=O)N2CCCC(C(N)=O)C2)o1` (stereo not drawn), the inhibition came out at 4.1%. As to `O=C(c1ccc2c(c1)N(Cc1ccccc1F)C(=O)c1ccccc1S2)N1CCOCC1`, the inhibition is 33.2%.
